FGF22 binding: shifts melting point of recombinant human FGF22 | Q9HCT0 | recombinant FGF22 thermal shift, SYPRO orange fluorescence; percent of sucrose octasulfate shift, DMSO zero | activity (Tm shift, normalised), % at 9.99 µM | actives 1.5% (n = 340,000) | AID 651658;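 active = mean Tm shift, scaled 0 neutral to 100 positive control, at about 1.3% or above, every replicate too, limit read from the data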
Target sequence (Q9HCT0 whole entry, looked up): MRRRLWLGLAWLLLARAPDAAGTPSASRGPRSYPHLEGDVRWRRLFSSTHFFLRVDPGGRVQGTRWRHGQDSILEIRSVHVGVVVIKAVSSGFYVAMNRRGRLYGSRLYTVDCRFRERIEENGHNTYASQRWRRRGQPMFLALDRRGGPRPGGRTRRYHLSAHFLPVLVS
ADAM17 inh: inhibits human ADAM17. P78536. recombinant ADAM17, EDANS/DABCYL FRET peptide cleavage. inhibition, % at 6.95 µM. actives 0.83% (n = 370,000);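 active = inhibition above the mean of compounds lying between control limits plus 3 SD, set per campaign, cut at about 8.5% in these data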;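 also: 0% = DMSO-only wells as the low control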
ADAM10 inh: ADAM10 inhibition, QFRET primary screen; O14672; recombinant ADAM10, EDANS/DABCYL FRET peptide cleavage, 3 h; inhibition, % at 7 µM; actives 0.62% (n = 370,000);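 active = inhibition above a per-campaign cutoff equal to the mean of compounds falling between control-based bounds plus 3 SD, cut at about 20% in these data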;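 also: 0% = DMSO wells while the 100% control is not disclosed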
KLK7 zymogen act: activates the human kallikrein-7 zymogen. purified proKLK7, EDANS-DABCYL substrate fluorescence; 100% is mature enzyme control, 0% vehicle. activation, % at 7 µM. P49862. actives 0.9% (n = 370,000). AID 652039;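 active = activation above the mean of all tested compounds plus 3 SD, computed per campaign excluding outliers beyond control limits, cut at about 13% in these data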
Target sequence (P49862 whole entry, looked up): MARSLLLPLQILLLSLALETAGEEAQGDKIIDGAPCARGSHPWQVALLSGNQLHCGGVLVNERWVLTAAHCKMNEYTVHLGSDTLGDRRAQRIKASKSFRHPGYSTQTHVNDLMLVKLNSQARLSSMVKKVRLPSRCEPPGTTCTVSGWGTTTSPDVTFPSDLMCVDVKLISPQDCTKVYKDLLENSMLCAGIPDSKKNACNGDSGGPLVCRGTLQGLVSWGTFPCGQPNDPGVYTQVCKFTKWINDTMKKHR
Ecoli rRNA inh: selective bacterial rRNA inhibition in E. coli. E. coli WT GFP vs humanized-ribosome RFP mutants, fluorescence, 24 h; hits give low values; DMSO median 0, no signal -100. GFP signal change (wild-type ribosome), % (no concentration beside the values). actives 1.6% (n = 350,000). AID 720706;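 active = significant combined selectivity score with lowered wild-type GFP, culture density cut under 30%, mutant RFP and density less affected; inactive = any of these conditions unmet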
ADAM10 counter: counter-screen for ADAM17 exosite inhibitors: inhibitors of human ADAM10 | inhibition, % at 6.95 µM | shares compounds with ADAM17 inh | actives 47% (n = 2,900) | recombinant ADAM10, EDANS/DABCYL FRET peptide cleavage, 3 h;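 active = mean inhibition over the triplicate runs exceeds the activity threshold set in the earlier primary screen, cut at about 20% in these data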;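 also: 0% = DMSO wells and 100% = marimastat wells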
ADAM17 confirm: human ADAM17 inhibition, confirmation. shares compounds with ADAM17 inh. recombinant ADAM17, EDANS/DABCYL QFRET peptide cleavage. inhibition, % at 6.95 µM. actives 65% (n = 2,900);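 active = mean inhibition across replicates above the hit cutoff set in the primary screen, cut at about 8.5% in these data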;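 also: 0% = DMSO wells and 100% = marimastat wells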
Starred values were filed as active, the others as inactive; i = inactive; · = no result given. Shown are actives, neighbours in structure and some others; about 3.8% of the full set was active somewhere.

SMILES	FGF22 binding	ADAM17 inh	ADAM10 inh	KLK7 zymogen act	Ecoli rRNA inh	ADAM10 counter	ADAM17 confirm
Cc1cc(C)cc(NC(=O)C(=O)NCCc2c[nH]c3ccccc23)c1	0	11*	27*	0	-5	21*	11*
CCCC(=O)Nc1ccc2c(c1)C(=O)N(C)C[C@H](OC)[C@@H](C)CN(S(=O)(=O)c1cn(C)cn1)[C@H](C)CO2	0	·	·	·	2	·	·
Cc1ccc(S(=O)(=O)Nc2ccc3c(c2)CC(=O)N([C@H](C)CO)C[C@@H](C)[C@@H](CN(C)C(=O)Nc2c(C)noc2C)O3)cc1	0	·	·	·	0	·	·
Fc1cccc(CCN2C(=S)NC[C@@H]2CC2CCCCC2)c1	0	11*	11	0	-23*	19	7
CC(C)NC(=O)N1CC(=O)N2[C@@H](CO)[C@H](c3ccc(/C=C/c4ccccc4)cc3)[C@@H]2C1	0	·	·	·	-1	·	·
CCOc1ccc2oc(-c3ccccc3)c(C(=O)O)c2c1	·	-332	i	11	·	·	·
O=S(=O)(N[C@@H]1CC[C@@H](CCNS(=O)(=O)c2ccccc2Cl)O[C@@H]1CO)c1ccccc1	0	·	·	·	-1	·	·
C/C=C/c1ccc([C@H]2[C@@H](CO)N(CC3CCCCC3)[C@@H]2CNC(C)C)cc1	·	·	·	·	5	·	·
COc1cc(/C=N/n2c(-c3ccc4c(c3)NC(=O)CO4)csc2=Nc2cccc(C)c2)ccc1O	·	9.3*	16	-3	·	-17	9.8*
Cc1ccc(NS(=O)(=O)c2ccc3c(c2)NC(=O)C(C)C(=O)N3)c(Br)c1 (centres undefined)	0	2	2	0	0	·	·
COCCN(C(=O)CSc1nnc(-c2cccc(C)c2)n1C)c1c(N)n(Cc2ccccc2)c(=O)[nH]c1=O	0	-9	-6	0	10	·	·
COc1ccc(CC(=O)NC(=S)Nc2ccc(S(=O)(=O)NC(C)(C)C)cc2)cc1	·	9.9*	18	0	·	32*	15*
CCCN1C(=O)c2ccc(C(=O)Nc3cc(C)on3)cc2C1=O	·	9.7*	0	1	·	-3	-4
CCCN(C(=O)c1cn(CCC)c2ccccc12)c1ccc(Oc2cccnc2)cc1	0	10*	11	0	-35	16	9.1*
COc1ccc(NC(=O)COC(=O)c2ccc(S(=O)(=O)N3CCCCCC3)cc2)c(OC)c1	0	1	1	0	3	·	·
CC(C)N1CCC1(C)C(=O)Nc1ccccc1OC(F)F (centres undefined)	0	9.9*	9	-1	7	-7	3
CC(=O)Nc1ccc(-c2ccnc3c2CC(C)(C(=O)NCCc2ccccc2)O3)cc1 (centres undefined)	0	9.5*	-8	0	-58	11	7
COc1ccc(-c2c(C)oc3c(CN4CCCC(C)C4)c(O)ccc3c2=O)cc1OC (centres undefined)	0	-165	-426	7	9	·	·
CC12CCC(C(=O)Nc3ccc(SC(F)F)cc3)(CC1=O)C2(C)C (centres undefined)	·	15*	10	-1	·	0	4
C(=N\Nc1ncnc2sc3c(c12)CCC3)/c1ccncc1	·	-1	-3	0	·	·	·
CC(C)(C)NS(=O)(=O)c1ccc(CCC(=O)Nc2cc(Cl)ccc2Oc2ccccc2)cc1	·	9.7*	19	0	·	33*	19*
CCOCC(=O)OCC(=O)Nc1cc(OC)c([N+](=O)[O-])cc1C	0	-1	5	0	10	·	·
O=C(COC(=O)c1ccc(O)cc1O)Nc1cc(-c2ccccc2)nn1-c1ccccc1	1	8.8*	20	0	-12	24*	16*
COc1ccc(NC(=O)CC2C(=O)N(C)C(=S)N2Cc2ccncc2)cc1 (centres undefined)	0	9.1*	9	0	6	1	2
CNC(=O)C[C@@H]1CC[C@@H]2[C@@H](COc3ccc(NC(=O)c4ccccc4OC)cc3C(=O)N2C)O1	1	·	·	·	-1	·	·
SMILES	FGF22 binding	ADAM17 inh	ADAM10 inh	KLK7 zymogen act	Ecoli rRNA inh	ADAM10 counter	ADAM17 confirm
COc1ccc(CCC(=O)NNC(=O)c2cc(Cl)ccc2OC)cc1OC	0	-3	1	0	1	·	·
COC(=O)c1c(-c2cccc3ccccc23)csc1NC(=O)Cc1ccc(OC)c(OC)c1	·	10*	17	-1	·	14	10*
COCC(=O)Nc1ccc2c(c1)OC[C@H](C)N(CCc1ccccc1)C[C@@H](C)[C@@H](OC)CN(C)C2=O	0	·	·	·	0	·	·
Cc1ccc(S(=O)(=O)N/N=C/c2cccc3nccnc23)cc1	0	8.8*	6	0	7	18	8
O=C(NCc1ccc(F)cc1)c1noc2c1CCCC2	0	·	·	·	5	·	·
CO[C@H]1CN(C)C(=O)c2ccc(NC(C)=O)cc2OC[C@@H](C)N(Cc2ccccc2F)C[C@H]1C	0	·	·	·	1	·	·
COc1ccc(NC(=O)N(C)C[C@H]2OCCCC[C@@H](C)Oc3ccc(NC(=O)C4CCCCC4)cc3C(=O)N([C@@H](C)CO)C[C@H]2C)cc1	0	·	·	·	-2	·	·
Cc1c(C(=O)NCc2ccccc2)oc2ccc(S(=O)(=O)N3CCC4(CC3)OCCO4)cc12	·	9.6*	12	1	·	4	6
CC1(Cc2ccc(OC(F)(F)F)cc2)C(=O)Nc2ccc(OC(F)(F)F)cc21 (centres undefined)	0	11*	18	0	-13	51*	25*
CCSc1cc(C)nc2c(-c3ccccc3)c(C)nn12	·	-1	8	0	·	·	·
COc1ccc2[nH]c3c(=O)n(CCCCC(=O)N4CCCC4)c(=S)[nH]c3c2c1	·	-2	-9	0	-18	·	·
Cc1csc(NC(=O)CCn2c(=O)oc3ccc(Cl)cc32)n1	0	8.7*	-6	0	1	-3	1
CCC(C)NS(=O)(=O)c1ccc(S(=O)(=O)N(CCc2ccc(OC)c(OC)c2)Cc2cccs2)cc1 (centres undefined)	0	8.9*	17	1	-4	38*	16*
CC(C)C#Cc1cnc2c(c1)C(=O)N([C@@H](C)CO)C[C@H](C)[C@@H](CN(C)C(=O)Nc1ccccc1)O2	0	·	·	·	-3	·	·
Cc1nn(C)cc1-c1n[nH]c(=S)n1-c1ccc(Cl)cc1	0	-1	-2	0	9	·	·
Cc1onc(-c2ccccc2Cl)c1C(=O)Nc1cccc2cccnc12	·	12*	15	0	·	20*	18*
CCc1ccc([C@H]2[C@@H]3C(=O)C[C@@H]4C(=O)N(c5ccccc5)C(=O)[C@@H]4[C@@H]3CN2S(=O)(=O)c2ccc(C)cc2)cc1	0	8.7*	10	1	·	10	10*
